In the assay the test system is MDA-MB-468 breast. Put plainly: NCI-60 one-dose screen, 48 h (100 = growth as untreated, 0 = no growth, -100 = all killed). Conditions: 10 µM unless noted.

The structures appear in SMILES notation. “And” between values parts separate entries of the source, which are not always exact repeats. Identical values can stand only once. Compounds without any hit were thinned out: in the full panel of roughly 83,000, 20% have a hit.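 Values shown are percent growth following 48 h exposure of cells in 96-well plates to a single concentration of compound; below 10 was considered active.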 Values without a mark were called inactive. The source made the active and inactive calls.

For `Cn1c([N+](=O)[O-])cnc1/C=C1\Oc2ccccc2C1=O`, the growth was 28.3%.

Regarding `CCCCCN1C(=O)/C(=c2\sc3n(c2=O)C2C(NN=3)N(CC)C(=O)N2CC)c2ccccc21` (stereo not drawn), the growth is 5.08% (active).

With `O=C(CCc1nnco1)c1nc2ccc([N+](=O)[O-])cc2[nH]1`, the growth is 113%.

Take `O=C(NS(=O)(=O)c1ccccc1)n1cc(-c2ccncc2)c(-c2cc(O)cc(Cl)c2)n1`: the growth is 98.4%.

For the compound `O=C(NCCCN1CCCCC1)c1ccc(-c2nc3ccc4[nH]ncc4c3c3c2CCCC3)cc1`, the growth is 35.4%.

As for `O=C(NNc1cnccn1)c1nc2cc(F)ccc2n2cccc12`, the growth was -21.7% (active).

In the case of `OC(c1cc(C(F)(F)F)nc2c(C(F)(F)F)cccc12)C1CCCCN1` (stereo not drawn), the growth was -5.03% (active).

As to `CCOC(=O)/C=C1\SC(=Nc2ccc(C#N)cc2)N(CCN2C(=O)/C(=C/C(=O)OCC)SC2=Nc2ccc(C#N)cc2)C1=O`, the growth was 55.3%.

As for `COc1ccc(C/C(C)=C(\c2ccc(O)cc2)c2ccc(OCCCN(C)C)cc2)cc1`, the growth is 86.8%.

Regarding `CN1CCN(C(=O)c2ccc(NC(=O)c3cc4c(nn3)NCCN4Cc3cc(Cl)ccc3Cl)cc2)CC1`, the growth was 60.9%.

For the compound `NNCCc1ccc(NC(=O)CCCc2ccc(/C=C/C(=O)NO)cc2)cc1`, the growth was 18%.

As for `COC(=O)CNC(=O)[C@@H](OC)[C@@H]1Cc2cc3cc(OC4CC(OC5CC(O)C(O)C(C)O5)C(O)C(C)O4)c(C)c(O)c3c(O)c2C(=O)[C@H]1OC1CC(OC2CC(OC3CC(C)(O)C(O)C(C)O3)C(O)C(C)O2)C(O)C(C)O1` (stereo partly drawn), the growth is -22.3% (active).

On to `COc1cc(-c2nc(SCC(C)C)nc(Nc3cccc4ccccc34)c2C#N)cc(OC)c1OC`, for which the growth is 116%.

Regarding `CCOC(=O)Cc1csc2nc(-c3ccccc3)nn12`, the growth was 108%.

Take `CCOC(=O)N[C@H]1CCc2cc(OC)c(OC)c(OC)c2-c2ccc(SC)c(=O)cc21`: the growth is -36.8% (active).

Consider `CCN(CC)CCOc1nc2ccccc2c2c1-c1ccc(OC)cc1C2=O`, for which the growth was 14.3%.

Turning to `COc1ccc(C(C)=O)cc1S(=O)(=O)Nc1c(N)nc(SC)[nH]c1=O`, the growth is 97.6%.

With `CN1CCN(c2nc(-c3csc(-c4cccs4)n3)cc3ccccc23)CC1`, the growth was 20.3%.

For `NS(=O)(=O)c1ccc(-n2cc(CC=O)nn2)cc1`, the growth is 102%.

`CCOC(=O)C1=C(C)N=c2s/c(=C\c3cc(Cl)ccc3O)c(=O)n2C1c1ccc(OC)cc1` (stereo not drawn): the growth was 94.8%.

Take `CC1=C(O)C(=O)C(C(C#N)(C#N)C(C#N)C#N)C1` (stereo not drawn): the growth was 102%.

As for `COc1ccc(S(=O)(=O)Nc2cc(/C=C\c3cc(OC)c(OC)c(OC)c3)cc(OC)c2OC)cc1`, the growth is 19.5%.

Take `O=C(Nc1cccc2ccccc12)c1cc2c(cc1Br)OCO2`: the growth was 95.4%.

Turning to `O=C(N/N=C/c1ccc([N+](=O)[O-])cc1)c1ccc2nc(-c3ccc(Cl)cc3)[nH]c2c1`, the growth was -38.9% (active).

On to `O=C(O)c1ccc(-c2ccc(/C=N/Nc3nc(Nc4ccccc4)nc(N4CCCCC4)n3)o2)cc1`, for which the growth is 92.1%.

As for `C=C1CC[C@@H]2[C@](C)(COC(C)=O)[C@H](OC(C)=O)CC[C@@]2(C)[C@@H]1CC(Nc1ccc(S(=O)(=O)Nc2nccc(C)n2)cc1)C1=CCOC1=O` (stereo partly drawn), the growth was -45.8% (active).

On to `CC1=C(C)C(=O)C(Nc2cccc(C(F)(F)F)c2)=C(Cl)C1=O`, for which the growth is -65.6% (active).

As for `O=S(=O)(OCCOS(=O)(=O)c1ccccc1)c1ccccc1`, the growth was 95%.

`CC(C)(C)C(=O)Nc1nc2c(s1)CCc1ccn(S(=O)(=O)c3ccccc3)c1-2`: the growth was 88.7%.

For the compound `Nc1n[nH]c2cccc(C#Cc3cccc(C(=O)Nc4cc(C(F)(F)F)cc(C(F)(F)F)c4)c3)c12`, the growth was 87.5%.

On to `O=C1CC2C=CCN2C=C1NC(=O)C1CCCCC1` (stereo not drawn), for which the growth is 96.2%.

In the case of `O=C(CN1CCN(c2cc3c(cc2F)c(=O)c(C(=O)O)cn3C2CC2)CC1)Nc1ccc(Cl)cc1`, the growth was 86% and 91.1%.

As for `O=C(Nc1cccc(Cn2c(=O)[nH]c3ccc(Oc4ncccn4)cc3c2=O)c1)c1cccc(F)c1`, the growth is 49.8%.

Take `Cc1[nH]c(C(=O)Nc2ccc(C(=O)N3CCNCC3)cc2OC(C)C)c(Cl)c1Cl`: the growth was 64.8%.

As to `CCCCOC(=O)Oc1ccc(C(=O)Oc2ccc(OCC)cc2)cc1`, the growth was 113%.

Take `O=C(O)/C(=C\c1ccc(Cl)cc1)c1ccc(Cl)cc1`: the growth is 78.9%.

Turning to `COc1ccc(Nc2ncccc2NC(=O)c2cn(Cc3cccc(Oc4ccccc4)c3)nn2)cc1OC`, the growth is 55.6%.

As to `CCOC(=O)C1=C(C)NC(C)=C(C(=O)OCC)C1`, the growth was 97.7% and 86.9%.

With `Nc1nc(N)c(C=Nc2ccc(Br)cc2)c(Nc2ccc(Br)cc2)n1`, the growth is 109%.

Consider `O=C1/C(=C/c2ccc(F)cc2)CN(Cc2cn(CCNc3ccnc4cc(Cl)ccc34)nn2)C/C1=C\c1ccc(F)cc1`, for which the growth is -64.2% (active).

For `N#CC1=C(N)Oc2c(ccc3ccccc23)C1c1cccs1` (stereo not drawn), the growth is 26.5%.

`Clc1ccc2c(c1)N(c1ncnc3ccc(-c4cnc5[nH]ncc5c4)cc13)CC2`: the growth was 3.65% (active).

With `CC(=O)Cc1cccnc1`, the growth is 97.1%.

On to `CCOC(=O)c1nc2c3ccccc3ccn2c1C(=O)OC`, for which the growth was 92.1%.

As for `O=[N+]([O-])c1ccc2c(N=Nc3ccc4ccccc4c3O)c(O)cc(S(=O)(=O)O)c2c1`, the growth is 106%.

For `[O-]c1c[n+](-c2ccc(Cl)cc2)no1`, the growth was 98.7%.

Consider `O=[N+]([O-])c1ccccc1S(=O)c1ccccc1[N+](=O)[O-]`, for which the growth is 40.1%.

For the compound `CNC(=O)c1cc(Oc2ccc3c(c2)sc2nc(-c4ccc(N)cc4)cn23)ccn1`, the growth was 40.6%.

Turning to `OC(COc1ccccc1Cl)CN1CCN(c2cccc(Cl)c2)CC1` (stereo not drawn), the growth was 103%.

On to `O=c1oc2ccc(I)cc2c(=O)n1-c1ccc(F)cc1F`, for which the growth is -8.85% (active).

As for `COc1ccc(C2=NN(C(=O)c3cc(OC)c(OC)c(OC)c3)C(c3ccc(C#N)cc3)C2)cc1OC` (stereo not drawn), the growth is -25.8% (active).

Regarding `C=C(C)[C@@H]1CC[C@]2(c3ncc(C)o3)CC[C@]3(C)[C@H](CC[C@@H]4[C@@](C)(CCC#N)[C@H](C(=C)C)CC[C@]43C)[C@@H]12`, the growth is -63% [100 µM] (active).

For `COc1cc(/C=C2\SC(=O)NC2=O)ccc1OCC(=O)Nc1ccc(C(=O)/C=C/c2cc3ccccc3nc2Cl)cc1`, the growth was 61.4%.

On to `CC(=O)c1cc2c(o1)C(=O)c1ccccc1C2=O`, for which the growth is -40% (active).

As for `Cc1ccc(-n2c(C)nn3c(=O)c4c5c(sc4nc23)CN(C)CC5)cc1`, the growth was 102%.

Turning to `Cc1ccc(C(=O)Nc2nc3c(s2)CN(Cc2ccccc2)CC3)cn1`, the growth is 67.1%.

Consider `O=C1NC(=O)C(Cn2cnc3ccccc32)N1` (stereo not drawn), for which the growth was 99%.

For `C#CCOc1ccc(/C=N/Nc2nc(-c3cc(Cl)ccc3Cl)cs2)cc1`, the growth is 25.9%.

For the compound `COc1ccc(/C=C/C(=O)c2cc3c(N)c(C(=O)Nc4cccc(Cl)c4C)sc3nc2C)cc1`, the growth was 17.1%.

As for `Cc1ncc(C#N)c(N)n1`, the growth is 89.3%.

Consider `CCOC(=O)c1c(NC(=O)CSc2n[nH]c3nc4ccccc4n23)sc(CC)c1C`, for which the growth is 68.6%.

Turning to `COc1cccc(/C=C2\SC(N3CCN(c4ccccn4)CC3)=NC2=O)c1`, the growth was 101%.

On to `CCOc1cc(C2C(Cl)C(=O)N2n2cnnc2)ccc1O` (stereo not drawn), for which the growth was 111%.

As for `CN(C)CCCC1(c2ccc(F)cc2)OCc2cc(-c3ccc(C(F)(F)F)nc3)ccc21` (stereo not drawn), the growth was 73.3%.

On to `C#CCN(C)CCCOc1ccc(NC(=O)CCCCCCCCC(=O)NO)cc1Cl`, for which the growth is 27.6%.

Turning to `CCCCCCN(CCCCCC)CC(O)c1ccc2c3c(cccc13)CC2` (stereo not drawn), the growth is 55.6%.

For the compound `CCN(CC)CCCC(Cc1ccccc1)Nc1c2ccc(Cl)cc2nc2ccc(OC)cc12` (stereo not drawn), the growth was -72.3% (active).

Consider `Nn1c(CN2CCN(c3cc4c(cc3F)c(=O)c(C(=O)O)cn4C3CC3)CC2)n[nH]c1=S`, for which the growth is 99.2%.

As to `COc1ccc(NC(=O)c2cc(NCc3cc(O)ccc3O)ccc2O)cc1`, the growth is 88.5%.

Take `CCC(=O)NC1=C(Cl)C(=O)C(NC(=O)CC)=C(Cl)C1=O`: the growth is -69.8% (active).

As for `CC(C)(C)c1cc(NC(=O)Nc2ccc(-c3cn4c(n3)sc3cc(OCCN5CCOCC5)ccc34)cc2)no1`, the growth was 12.4% and 30.6%.

Regarding `CCOC(=O)C#Cc1c(C(=O)OCC)nnn1Cc1ccc([N+](=O)[O-])cc1`, the growth was -19.6% (active).

For `CCN1C(=O)N(c2ccccc2)C2NN=c3s/c(=C4\C(=O)N(C(C)C)c5ccccc54)c(=O)n3C21` (stereo not drawn), the growth was 21.4%.

Turning to `Nc1n[nH]c2cccc(C#Cc3cccc(NC(=O)c4ccc(N5CCOCC5)c(C(F)(F)F)c4)c3)c12`, the growth was 21.8%.

Regarding `NC(=O)NC(=O)c1ccc(Cl)cc1`, the growth is 117%.

With `CCOC(=O)C1=CSC2=NC3=C(CCC/C3=C\c3cc(OC)c(OC)c(OC)c3)C(c3cc(OC)c(OC)c(OC)c3)N12` (stereo not drawn), the growth is 33.8%.

For `N#CCC1=NC(c2cccs2)=Nc2ccccc2S1`, the growth was 82.2%.

For the compound `COc1cc(-c2n/c(=C\c3c(O)[nH]c4cc(Cl)ccc34)cc3c2=Nc2ccccc2-3)cc(OC)c1OC`, the growth is 73.7%.

Consider `N=C(N)c1ccc(-c2ccc(-c3ccc(Cl)cc3)o2)o1`, for which the growth was -21.5% (active).

As to `CN1CCN(Cc2ccc(NC(=O)c3cncc(C#Cc4cncc5[nH]ncc45)c3)cc2C(F)(F)F)CC1`, the growth was 16.6%.

Regarding `COc1cc2c(c(OC)c1OC)-c1ccc(NN(C(=O)c3ccccc3)C(=O)c3ccccc3)c(=O)cc1[C@@H](NC(C)=O)CC2` (tested in a mixture with another compound), the growth is 19.5%.

For `CCc1n(Cc2ccc3ccccc3n2)cc[n+]1Cc1ccc2ccccc2n1`, the growth is -30.1% (active).

As for `Cc1nc2ccccc2c(/C=C/c2ccc(C(F)(F)F)cc2)c1C(=O)/C=C/c1ccccc1`, the growth is -51% (active).

The record behind these values is PubChem BioAssay (NCI).
